The values below come from PubChem BioAssay (NCI).

Compounds without any hit were thinned out: in the full panel of roughly 83,000, 20% have a hit.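 The endpoint reported here, percent growth, reads 100 for growth as untreated, 0 for no net growth and -100 for all cells dead.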 Calls of active or inactive are those of the source. The calls were made as follows: active = growth percent below 10; inactive = the rest.

The subject of the test is SNB-75 CNS. Put plainly: NCI-60 one-dose screen, 48 h (100 = growth as untreated, 0 = no growth, -100 = all killed). The settings on record: 10 µM unless noted.
As to `COc1ccc(NC(=O)c2sc3nc(C)c(C(O)c4ccc(OC)cc4)cc3c2N)cc1` (stereo not given), the growth was -16% (active). `N#Cc1c(NC(=O)c2cccc(Br)c2)sc2c1CCCC2`: the growth was 84.4% (inactive). The figure for `Clc1ccc(C2CC(c3cccc(Nc4ccncc4)c3)=NN2c2ccccc2)cc1` (stereo not given) is 76.2% (inactive); for `O=C(OCc1nc2nc(Cl)nc(N3CCOCC3)c2[nH]1)n1ccnc1` it is -14.2% (active). In the case of `CC(=O)O[C@]1(C(C)=O)CC[C@H]2[C@@H]3C=C(Cl)C4=CC(=O)CC[C@]4(C)[C@H]3CC[C@@]21C`, the growth is 117% (inactive). With `CC(=O)c1c[nH]c2ccc(-c3ccnc(Nc4ccc(NC(=O)C5CCCC5)c(CN5CCOCC5)c4)n3)cc12`, the growth was -81.4% (active). As for `O=C(N/N=C/c1cccnc1)c1ccccc1Nc1cccc(C(F)(F)F)c1`, the growth is 83% (inactive).

On to `CN1CCN(CCCOc2ccc3ncnc(Nc4ccc(Oc5cccc(C(F)(F)F)c5)c(Cl)c4)c3c2)CC1`, for which the growth was -21.1% (active). Take `CN(C)Cc1c(-c2ccccc2)[nH]c2ccccc12`: the growth was 93.6% (inactive). Regarding `O=C(OC(OC(=O)c1cc(Cl)cc(Cl)c1)c1cccc2ccccc12)c1ccccc1` (stereo not given), the growth was 99.3% (inactive). The figure for `CCC(C)C(N)C(=O)NNc1n[nH]c(=S)n1N` (stereo not given) is 99.6% (inactive). As to `CC[C@H](C)[C@@H]1NC(=O)[C@H](Cc2ccc(O)cc2)N(C)C(=O)[C@H](Cc2ccccc2)NC(=O)CN(C)C(=O)[C@@H]2CCCN2C(=O)[C@@H](Cc2ccccc2)N(C)C(=O)[C@H](CC(C)C)NC1=O`, the growth is -11.6% (active). Consider `C#CC(=O)Nc1cccc(Nc2nc3c(c(NCc4ccccc4)n2)CCCC3)c1`, for which the growth is -29.3% (active). As for `CCCCCOc1ccc(/C=N/Nc2cc(C)nc3ccc(Br)cc23)cc1`, the growth was 85.5% (inactive). `COc1ccc(OC)c(/C=C/[C@H]2O[C@@H](C)[C@H](O)[C@@H]2O)c1`: the growth is 90.2% (inactive). Consider `COc1ccc(C(=O)c2cc(C)c(OC)c(C)c2)c(OC)c1O`, for which the growth was 57.8% (inactive). The figure for `C=C1C(=O)O[C@H]2[C@H]1CC/C(CNC(=O)/C=C/c1ccc(Br)cc1)=C\CC[C@@]1(C)O[C@@H]21` is 48.9% (inactive). Turning to `O=C(c1ccccc1)N1N=C(c2ccc(-n3ccc(C(F)(F)F)n3)cc2)CC1c1ccc[nH]1` (stereo not given), the growth was 80.6% (inactive). The figure for `CS(=O)(=O)Nc1cc(-c2ccc3ncnc(Nc4ccc5[nH]ncc5c4)c3c2)cnc1Cl` is 15.5% (inactive); for `Nc1ncc(C#Cc2cncc(NC(=O)c3cccc(C(F)(F)F)c3)c2)c2cccnc12` it is 60.7% (inactive); for `CCOC(=O)Oc1c(OC)cc(C(=O)O[C@@H]2C[C@@H]3CN4CCc5c([nH]c6cc(OC)ccc56)[C@H]4C[C@@H]3[C@H](C(=O)OC)[C@H]2OC)cc1OC` it is 91.1% (inactive). `O=C1Nc2ccccc2/C1=C\c1cccc(/C=C2/C(=O)Nc3ccccc32)n1`: the growth is -71.5% (active).

For `NC(=O)CN1CCN(c2ccccc2Cl)CC1`, the growth is 119% (inactive). The figure for `CSc1nnc2c(=O)n(C)c(=O)n(C)c2n1` is 100% (inactive); for `NC(=O)c1cccc(-c2ccccc2N2CCCCC2)c1` it is 99.7% (inactive). With `COc1cnccc1-c1nc2ccc3[nH]ncc3c2c2c1CCCC2`, the growth is 24.1% (inactive). The figure for `c1ccc(-c2nnc(Nc3ccc4c(c3)OCCO4)o2)c(NCc2ccncc2)c1` is 22.6% (inactive); for `CNC(=O)Nc1ccc(-c2nc(N3CCOCC3)nc3c2cnn3C2CCOCC2)cc1` it is -37.9% (active). Turning to `O=C(N/N=C/c1ccc(O)c(O)c1)c1sc2ccccc2c1Cl`, the growth is 83.2% (inactive).

For `COc1cc(C2CC(c3cccc(Nc4ccncc4)c3)=NN2c2ccccc2)cc(OC)c1OC` (stereo not given), the growth was 44.2% (inactive). For `Nc1ccccc1NC(=O)c1ccc(CN2CCC/C(=C\c3cccc(Cl)c3)C2=O)cc1`, the growth was 16.5% (inactive). In the case of `C[C@H]1[C@H](C)CC[C@]2(CO)CC[C@]3(C)C(=CC[C@@H]4[C@@]5(C)CCCNC(C)(C)[C@@H]5CC[C@]43C)[C@H]12`, the growth is 9.21% (active). On to `O=c1[nH]nc(-c2ccc(Br)cc2)cc1Cc1ccc(O)cc1`, for which the growth was 91.9% (inactive). In the case of `CC1(C)CC[C@]2(C(=O)NCC#CCN3CCOCC3)CC[C@]3(C)C(=CC[C@@H]4[C@@]5(C)Cc6c([nH]c7ccccc67)C(C)(C)[C@@H]5CC[C@]43C)[C@@H]2C1`, the growth is 98.2% (inactive). The figure for `COc1ccc(C(=O)/C=C/c2cn(Cc3ccc(Cl)cc3)c3ccccc23)cc1` is 76.9% (inactive).
